Test results from PubChem BioAssay.
Activity calls are given as the source filed them.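 The calls were made as follows, unless noted: active = visually confirmed hit in the image check and inhibition above 20%; inconclusive = visually confirmed hit but inhibition not above 20%; inactive = no visual hit in the image check.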

How the values were obtained:
[1] = inhibitors of TNFa-induced NFkB p65 translocation, primary screen, imaging, HUVEC, MLSMR starter and 10KST1 sets (AID 438;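 active = inhibition above 20% together with a positive visual image hit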;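 also: compound added about 3h40 before a 20 min TNFalpha stimulation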;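 as to inhibition: signal is the nuclear over cytoplasmic p65 intensity ratio per well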); settings: HUVEC TNFa-induced p65 nuclear translocation; cell count: measured here: nuclei count (cytotoxicity indicator), at 2.08 µM; inhibition: at 2 µM, stronger effect = higher value, 0% TNFa-plus-vehicle, 100% no-TNFa wells
[2] = inhibitors of mutant huntingtin aggregation, primary screen, imaging, exon1htt(103Q)mCFP cells, high-content imaging (AID 483;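 active = visual image review flags a hit and inhibition of aggregation exceeds 20%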;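 also: compound exposure lasted 3 days before fixation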;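 as to nuclei count: percent of the per-plate median nuclei count of sample wells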); settings: exon1htt(103Q)mCFP cell line, aggregate imaging, at 2 µM; inhibition of aggregation: stronger effect = higher value; nuclei count: measured here: cell count, toxicity
[3] = inhibitors of E-selectin induction by TNFa, primary screen, imaging, HUVEC, immunofluorescence, MLSMR starter and 10KST1 sets (AID 487); settings: HUVEC TNFalpha-induced E-selectin immunofluorescence imaging, at 2 µM; inhibition: stronger effect = higher value; nuclei count: measured here: cell number, toxicity;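 as to inhibition: signal is fraction of cell area covered by stained E-selectin grains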;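 as to nuclei count: 100% = median nuclei count of all wells on the same plate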
[4] = molecular target: Voltage-gated potassium channel subunit beta-2 (Rattus norvegicus) (UniProt P62483); assay: KvBeta enzyme negative modulators, primary screen, biochemical, NADPH fluorescence (AID 622;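 active = fluorescence slope higher than the sample average by over 3 SD, cut at about -0.22 in these data, passing the limit was not always enough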;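 also: slope of raw intensity against log time taken from 70 to 1610 s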); settings: recombinant KvBeta, 4-cyanobenzaldehyde reduction, at 10 µM, stronger effect = higher value
Sequence of Voltage-gated potassium channel subunit beta-2 (Rattus norvegicus) (P62483 whole entry, looked up): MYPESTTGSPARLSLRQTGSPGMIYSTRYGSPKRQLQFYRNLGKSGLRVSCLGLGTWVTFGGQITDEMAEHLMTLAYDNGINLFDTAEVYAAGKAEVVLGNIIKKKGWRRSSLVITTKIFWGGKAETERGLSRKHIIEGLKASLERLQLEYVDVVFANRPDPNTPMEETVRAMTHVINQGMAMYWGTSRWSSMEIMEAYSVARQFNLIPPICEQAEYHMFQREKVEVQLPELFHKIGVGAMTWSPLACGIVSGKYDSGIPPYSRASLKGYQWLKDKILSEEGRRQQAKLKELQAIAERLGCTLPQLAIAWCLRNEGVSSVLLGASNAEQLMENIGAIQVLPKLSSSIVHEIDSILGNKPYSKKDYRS

[5] = molecular target: Voltage-gated potassium channel subunit beta-2 (Rattus norvegicus) (UniProt P62483); assay: KvBeta positive modulators, primary screen, biochemical, NADPH fluorescence (AID 623;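 active = NADPH fluorescence slope more negative than the mean of all samples by about 3 SD, 99.7% confidence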;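 also: fluorescence intensity change per second fitted from 20 to 320 s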); settings: Recombinant KvBeta, NADPH fluorescence decrease slope, 10 min; at 10 µM; stronger effect = lower value
[6] = molecular target: Alpha-2C adrenergic receptor (Homo sapiens) (UniProt P18825); assay: modulators of alpha2C/GIRK thallium flux, primary screen, cell-based, HEK293 alpha2C/GIRK1/2 (AID 624;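 active = fluorescence slope after compound addition differing from the mean of all screened samples at 99.7% confidence, in either direction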;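 also: slope of fluorescence ratio to pre-addition baseline per second over 15 to 24 s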); settings: thallium flux BTC fluorescence, at 10 µM, actives lie on both sides
Sequence of Alpha-2C adrenergic receptor (Homo sapiens) (P18825 whole entry, looked up): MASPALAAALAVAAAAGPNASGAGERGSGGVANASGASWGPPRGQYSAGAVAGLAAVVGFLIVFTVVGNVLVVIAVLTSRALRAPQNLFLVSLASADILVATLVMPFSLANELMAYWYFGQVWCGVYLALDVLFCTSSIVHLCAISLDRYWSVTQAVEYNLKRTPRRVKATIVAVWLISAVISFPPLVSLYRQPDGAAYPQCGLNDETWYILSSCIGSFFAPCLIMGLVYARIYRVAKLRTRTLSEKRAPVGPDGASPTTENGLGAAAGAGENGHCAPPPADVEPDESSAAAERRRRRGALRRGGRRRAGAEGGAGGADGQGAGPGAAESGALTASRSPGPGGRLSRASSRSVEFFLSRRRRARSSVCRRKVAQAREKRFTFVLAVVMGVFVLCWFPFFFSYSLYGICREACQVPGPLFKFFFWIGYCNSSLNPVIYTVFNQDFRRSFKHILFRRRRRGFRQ

[7] = inhibitors of Sendai virus-induced IRF3 signaling, primary screen, TLR/RLR signaling modifier project, cell-based, Sendai virus stimulus, luciferase, 10K MLSCN set (AID 602276;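 active = inhibition at or above 50% at 10 µM; inactive = inhibition below 50%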;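 also: firefly luciferase from ISG56 promoter only with Renilla not read in this screen; 0% = Sendai virus plus DMSO and 100% = medium plus DMSO without virus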); settings: HEK293 RL24 IRF3 luciferase reporter, at 10 µM, stronger effect = higher value
[8] = inhibitors of poly I:C-induced TLR3 signaling, primary screen, cell-based, poly I:C stimulus, luciferase, 10K MLSCN set (AID 602277;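 active = inhibition of the reporter signal at or above 50%; inactive = inhibition below 50%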); settings: HEK293-TLR3 RL24 IRF3 luciferase reporter, at 10 µM, stronger effect = higher value

| SMILES | cell count [1] | inhibition [1] | inhibition of aggregation [2] | nuclei count [2] | inhibition [3] | nuclei count [3] | fluorescence slope [4] | NADPH fluorescence slope [5] | slope [6] | inhibition [7] | inhibition [8] |
| --- | --- | --- | --- | --- | --- | --- | --- | --- | --- | --- | --- |
| Cc1ccc(-c2nc3cc(NC(=O)C(C)C)ccc3o2)cc1 | 290 | -6.7% (inactive) | 14.3% (inactive) | 98.3% | 29.7% (inactive) | 87.7% | -0.319 (inactive) | -3e-05 (inactive) | 0.0055 (inactive) | -10.9% (inactive) | -66.2% (inactive) |
| CCOCCCNC(=O)c1cc2sc(Cl)cc2n1CC | 449 | 17.9% (inactive) | -1.1% (inactive) | 89.7% | -80.9% (inactive) | 100% | -0.531 (inactive) | -9.5e-05 (inactive) | 0.00603 (inactive) | 34.7% (inactive) | 19.5% (inactive) |
| O=C(COC(=O)c1cc(S(=O)(=O)N2CCOCC2)cs1)c1ccccc1 | 692 | -5.5% (inactive) | -9.6% (inactive) | 103% | -88.5% (inactive) | 114% | -0.485 (inactive) | -5.8e-05 (inactive) | 0.00656 (inactive) | 11.5% (inactive) | 29.5% (inactive) |
| COCCn1nnnc1C(c1cc2ccc(OC)cc2[nH]c1=O)N1CCc2ccccc2C1 (centres undefined) | 454 | 7.5% (inactive) | -1.5% (inactive) | 86.9% | -43% (inactive) | 95.9% | -0.503 (inactive) | -1.3e-05 (inactive) | 0.00527 (inactive) | 29.3% (inactive) | 37.8% (inactive) |
| COc1cc(C(Nc2ccc3c(c2)OCO3)C(=O)NC2CCCCC2)cc(OC)c1OC (centres undefined) | 835 | -10.7% (inactive) | 12.3% (inactive) | 88.5% | -35.2% (inactive) | 121% | -0.63 (inactive) | -3e-05 (inactive) | 0.00532 (inactive) | 14.6% (inactive) | 28.3% (inactive) |
| O=C(CSc1nnc(SCc2ccc(Cl)cc2)s1)N1CCN(C(=O)c2ccco2)CC1 | 236 | 42.2% (active) | -21.7% (inactive) | 116% | -194% (inactive) | 152% | -0.519 (inactive) | -0.000144 (inactive) | 0.00593 (inactive) | -1.92% (inactive) | -7.44% (inactive) |
| COC(=O)C1=CN(C)C=C(C(=O)OC)C1c1ccc(O)c(OC)c1 | 281 | 18.4% (inactive) | -27.8% (inactive) | 23.5% | 7.6% (inactive) | 103% | -0.39 (inactive) | -4.6e-05 (inactive) | 0.00249 (inactive) | 11.2% (inactive) | 23.8% (inactive) |
| CCCNC(=O)C1CC(=O)N(c2ccc(OCC(=O)Nc3cc(C)cc(C)c3)cc2)C1 (centres undefined) | 591 | -6.2% (inactive) | -2.7% (inactive) | 104% | -6.3% (inactive) | 114% | -0.562 (inactive) | -4e-05 (inactive) | 0.00634 (inactive) | -3.19% (inactive) | 27.9% (inactive) |
| Cc1ccc(C)c(N(CC(=O)NC2CCCC2)C(=O)CCCC(=O)Nc2ccccn2)c1 | 516 | -18.3% (inactive) | 7.5% (inactive) | 93.9% | -50.6% (inactive) | 95.7% | -0.539 (inactive) | -4.4e-05 (inactive) | 0.00581 (inactive) | 13.6% (inactive) | 27.2% (inactive) |
| O=C(CSCc1cccc(F)c1)N1CCN(c2ccccc2)CC1 | 545 | -14.3% (inactive) | 33.7% (inactive) | 68.7% | -66.2% (inactive) | 123% | -0.398 (inactive) | -5.3e-05 (inactive) | 0.00288 (inactive) | -32.3% (inactive) | -145% (inactive) |
| O=C(Cn1nc(Cc2cccnc2)c2ccccc2c1=O)Nc1ccc2c(c1)OCO2 | 576 | 3% (inactive) | 22.2% (inactive) | 109% | -9.3% (inactive) | 98.3% | -0.55 (inactive) | -3.9e-05 (inactive) | 0.00644 (inactive) | 10.9% (inactive) | 18.1% (inactive) |
| O=C(CCc1ccc(S(=O)(=O)N2CCOCC2)cc1)NCCc1ccccn1 | 709 | 3.1% (inactive) | -8% (inactive) | 104% | -158% (inactive) | 144% | -0.568 (inactive) | 1.5e-05 (inactive) | 0.00601 (inactive) | -4.86% (inactive) | 1.41% (inactive) |
| CC(=O)Nc1ccccc1OCc1nnc(-c2cccs2)o1 | 392 | 4.8% (inactive) | -8.8% (inactive) | 92.5% | -266% (inactive) | 104% | -0.612 (inactive) | 2e-06 (inactive) | 0.00944 (inactive) | -27% (inactive) | -28.6% (inactive) |
| COCCNC(=O)CN1CCN(Cc2cccc(Cl)c2)C1=O | 752 | -11.6% (inactive) | 28.6% (inactive) | 69.7% | -47.9% (inactive) | 125% | -0.536 (inactive) | -4.6e-05 (inactive) | 0.00677 (inactive) | 6.1% (inactive) | 16.8% (inactive) |
